About 3,900 (1.3%) of roughly 310,000 compounds were called active.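 How the source made its calls: active means calcium-response B-score plate-corrected more than 3 library SD below zero, starting fluorescence within 5 deviations, no agonist response on first addition; inactive means the rest.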 What follows is part of a selection rich in actives, with near analogues and random picks from the rest. More than one record can exist for a structure, and the calls need not agree.
Target: Mas-related G-protein coupled receptor member X1 (Homo sapiens) (UniProt Q96LB2)
Assay: blockade of BAM8-22-evoked MrgX1 calcium response – HEK293 cells, Fluo-4 calcium flux, primary screen (AID 588676);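 on B-score: peak minus trough fluorescence over baseline after final BAM8-22 challenge near maximal dose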
Details: Fluo-4, BAM8-22 antagonism, at 10 µM; stronger effect = lower value

Sequence of Mas-related G-protein coupled receptor member X1 (Homo sapiens) (Q96LB2 whole entry, looked up): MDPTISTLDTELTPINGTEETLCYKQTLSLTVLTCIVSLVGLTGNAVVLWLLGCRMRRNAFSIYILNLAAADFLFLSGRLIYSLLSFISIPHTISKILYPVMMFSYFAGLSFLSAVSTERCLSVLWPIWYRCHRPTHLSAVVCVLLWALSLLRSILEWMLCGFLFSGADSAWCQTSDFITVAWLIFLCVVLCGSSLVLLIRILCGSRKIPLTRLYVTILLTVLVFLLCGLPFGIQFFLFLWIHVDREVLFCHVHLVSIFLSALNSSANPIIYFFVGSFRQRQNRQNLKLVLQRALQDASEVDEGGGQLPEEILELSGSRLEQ

B-score, inactive:
O=C(NCC1CCCO1)c1ccccc1-c1nc(-c2ccccc2Cl)no1 (configuration not stated)
CC1(C)CC(=O)C(N=Nc2c(F)cccc2F)=C(O)C1
Cc1ccc([C@@H]2CC=C(C(=O)O)[C@H](c3cccc(Cl)c3)N2S(=O)(=O)c2ccc(C)cc2)cc1
COc1ccc(N2C(=O)C(CC(=O)Nc3ccccc3)N(Cc3ccc(OC)c(OC)c3)C2=O)cc1 (configuration not stated)
CC(=O)N1CCC(C(=O)OCc2ccc(Cl)cc2)(c2ccccc2)CC1
O=C(Nc1nnc(-c2ccccc2F)s1)c1ccccc1F
O=C(Nc1ccc(Br)cc1)c1cc(S(=O)(=O)Nc2ccccn2)ccc1Cl
Cn1nccc1C(=O)NC1CCCc2c1cnn2-c1ccc(F)cc1F (configuration not stated)
CN(C)S(=O)(=O)c1ccc(N2CCCC2)c(C(=O)NCc2ccccc2)c1
CC1(C)Cc2cccc(OCC(=O)NCc3ccccc3)c2O1
CC(=O)C1C(c2cccc(Oc3ccccc3)c2)NC(=O)NC1(O)C(F)(F)F (configuration not stated)
CCOc1ccc(NC(=O)COc2ccc(C(=O)NC3CCCc4ccccc43)cc2OC)cc1 (configuration not stated)
Cc1cc(C)c(S(=O)(=O)NCC2CCC(C(=O)NCc3ccc4c(c3)OCO4)CC2)c(C)c1 (configuration not stated)
Cc1c(-c2ccccc2)cn2c1-c1ccc(C)n1CC2
CCCNC(=O)CSc1nc(Cc2ccccc2)nc2ccccc12
Fc1ccccc1OCCCCn1cncn1
O=C(N/N=C/c1ccc([N+](=O)[O-])o1)c1cccc(S(=O)(=O)N2CCOCC2)c1
OC(COc1ccc2ccccc2c1)Cn1cncn1 (configuration not stated)
O=[N+]([O-])c1ccc(N2CCN(S(=O)(=O)c3ccccc3)CC2)cc1N1CCc2ccccc2C1
Cc1cc(F)ccc1S(=O)(=O)Nc1ncnc2scc(-c3ccc(F)cc3)c12
O=c1c2cc(Br)ccc2nc(-c2cccc(Cl)c2)n1O
CCOc1ccc(NC(=O)c2ccc(NC(=O)COC(=O)c3ccc(NC(=O)CC#N)cc3)cc2)cc1
C=CCOc1cccc(C2C(C(=O)c3ccc(C)o3)=C(O)C(=O)N2CCCn2ccnc2)c1 (configuration not stated)
COc1cc(C(=S)N2CCOCC2)cc(OC)c1OC(=O)c1cc([N+](=O)[O-])c(C)c([N+](=O)[O-])c1
CCOc1ccc(C(=O)Nc2ccncc2)cc1
COc1ccc(-n2nc3c(N4CCC(C(=O)NCc5ccccc5)CC4)nnc(C)c3c2C)cc1
CCN(CC)C(=O)CSc1nnc(CNc2ccc(F)cc2)n1Cc1ccco1
Cc1cc(NC(=O)COC(=O)c2ccc(F)c(S(=O)(=O)N3CCOCC3)c2)no1
Cc1ccc(C(=O)OC2=CC(=O)CC(C)(C)C2)cc1
O=C(CSc1nnnn1-c1ccc(O)cc1)N1N=C(c2ccc3ccccc3c2)CC1c1ccccc1 (configuration not stated)
Cc1c(NC(=O)CCC2CCCCC2)cc(C(=O)N2CCOCC2)cc1[N+](=O)[O-]
O=C1CC(c2c(F)cccc2Cl)C(n2cncn2)C(O)=C1C1NCCc2ccccc21 (configuration not stated)
O=C1CCC(C(=O)N2CCC(O)(c3ccccc3)CC2)CN1CCc1ccccc1 (configuration not stated)
Cc1ccc(S(=O)(=O)CCC(=O)OCC(=O)N(C)C2CCS(=O)(=O)C2)cc1 (configuration not stated)
CCOC(=O)Nc1ccc2c(c1)N(C(=O)CN1CCN3CCCC3C1)c1ccccc1CC2 (configuration not stated)
O=C(NC(=S)Nc1cccc(-c2ccc(CO)o2)c1)c1cccs1
COc1c(Br)cc2c(C)c(C(=O)N3CCOCC3)oc2c1Br
CCOc1ccc(NS(=O)(=O)c2ccc(C(=O)NC3CCN(Cc4ccccc4)CC3)cc2)cc1
C=C(C)C1CC=C(C)/C(=N/NC(=O)CCCNc2cccc(C)c2)C1 (configuration not stated)
COc1ccc(C(=O)CSc2nccc(=O)[nH]2)cc1
O=C1CCC(C(=O)N2CCN(c3ccccc3Cl)CC2)CN1CC1CCCCC1 (configuration not stated)
N=c1n(CCc2ccccc2)c2ccccc2n1Cc1ccccc1F
CC(=O)c1c(C)[nH]c(C(=O)CN2C(=O)NC(C)(C)C2=O)c1C
CC(=O)N1CCN(C(=O)c2cc(-c3ccc(Cl)s3)nc3ccccc23)CC1
N#Cc1cccc(CN2CCC(=O)N([C@H](CO)c3ccccc3)CC2)c1
COc1cc(OC)cc(C(=O)NCCCn2ccnc2)c1
Nc1ccc(SCCN2C(=O)c3ccccc3C2=O)cc1
COc1cccc2cc(/C(C)=N/NC(=O)c3ccco3)oc12
CCN(C(=O)CSc1nc2ccccc2n1CC)C1CCS(=O)(=O)C1 (configuration not stated)
C/C(=N/N1CCN(Cc2cccc3ccccc23)CC1)c1cccnc1
Cc1cc(C)cc(NC(=S)NCc2ccc(F)cc2)c1
CCc1ccccc1NC(=O)c1ccc2c(c1)CCN2S(C)(=O)=O
O=C(Nc1cccc([N+](=O)[O-])c1)N1CCc2ccccc2C1
C/C(=N\NC(=O)Cc1ccc(Br)cc1)c1cccnc1
COc1ccc(C(=O)Cc2cnn(-c3ccccc3)c2)c(O)c1
Cc1cccc(N2C(=O)c3ccc(C(=O)Nc4cccc(C(=O)O)c4)cc3C2=O)c1
O=c1[nH]c(N2CCOCC2)nc2ccccc12
COc1ccc2c3c1O[C@H]1C[C@@H](O)C=C[C@@]31CCN(C)C2
CCOc1ccc(C(CC(=O)O)n2cnnn2)cc1OC (configuration not stated)
Cc1cc(N2CCOCC2)nc2ccc(NC(=S)N3CCN(Cc4ccccc4)CC3)cc12
CC(C)(C)c1ccc(/C=C/C(=O)Nc2ncccn2)cc1
COc1cccc(OCCOc2cccc(/C=N/n3cnnc3)c2)c1
Cc1ccccc1NC(=O)Cn1cc(C(=O)C2CC2)c2ccccc21
COc1cccc2cc(C(N)=O)/c(=N\NC(=O)c3ccccc3)oc12
CC(C)(C)c1ccc(C(CC(=O)O)NS(=O)(=O)Cc2ccccc2)cc1 (configuration not stated)
COc1cc(NC(=S)NCc2ccco2)c(OC)cc1Cl
Cc1cccc(N2CC(C(=O)Nc3ccccc3N3CCCC3)CC2=O)c1C (configuration not stated)
CC(C)NC(=O)NNc1c(Cl)cncc1Cl
COc1ccc(-c2cc(C(=O)N(C)Cc3ccc(OC)c(OC)c3OC)c3ccccc3n2)cc1OC
CCOC(=O)c1c(NC(=O)C(C)Sc2c[nH]c3ccccc23)sc2c1CCC2 (configuration not stated)
CCOc1ccc(C(=O)N(Cc2ccc(N(C)C)cc2)C2CCS(=O)(=O)C2)cc1 (configuration not stated)
CC(Nc1nc(C(F)(F)F)nc2ccccc12)c1cccs1 (configuration not stated)
CCOc1ccc(NC(=O)CSc2nc3c(c(=O)n2-c2ccccc2OC)SCC3)cc1
COc1ccc(C(=O)N2CCC(C(=O)Nc3cccc(C)c3)CC2)cc1OC
Cc1ccccc1N1CCN(S(=O)(=O)c2ccc3ccccc3c2)CC1
Cc1ccc(-n2cnc3ncnc(-c4ccccc4)c32)cc1
COc1ccc(NC(=O)c2sc3nc(C)nc(N4CCN(c5ccccn5)CC4)c3c2C)c(OC)c1
O=S(=O)(NC1CCCC1)c1ccc(-n2cnnn2)cc1

B-score, active:
CN1C(CC(=O)Nc2ccc(Br)cc2)c2ccccc2CC1(C)C (configuration not stated) -5.82
COc1cc(C(=O)N(Cc2ccc(N(C)C)cc2)C2CCS(=O)(=O)C2)cc(OC)c1OC (configuration not stated) -4.58
COc1ccc(NC(=S)N2N=CCC2c2ccccc2)cc1 (configuration not stated) -7.31
Cc1ccc(-c2nn(C(C)(C)C)c3ncnc(N)c23)cc1 -4.54
C=CCn1nc(-c2ccccc2)c2c(C)onc2c1=O -6.96
Cc1ccc(Nc2nc(-c3ccc(O)cc3O)cs2)nc1 -4.59
O=C(CCn1ccc([N+](=O)[O-])n1)Nc1nccs1 -5.19
CCOC(=O)C1=C(O)CSC1=Nc1cccc(Cl)c1 -5.49
CC(C)c1ccc2c(c1)c(SC(C)(C)C)c(CC(C)(C)C(=O)O)n2Cc1ccc(Cl)cc1 -4.82
O=C(CSc1ncccn1)NC(=O)NCc1ccccc1 -6.78
Clc1ccc(C=NC23CN4CN(CN(C4)C2)C3)cc1 -6.85
O=C(c1ccc(O)cc1)c1ccc(C(=O)O)c(C(=O)O)c1 -10.2
CCOC(=O)c1cn(Cc2cccc(C)c2)nn1 -5.74
O=C(c1cccs1)C1C(c2ccc(Br)cc2)NC(=S)NC1(O)C(F)(F)F (configuration not stated) -6.04
O=C1CCCN1CCCNC(=S)Nc1ccc(F)c(Cl)c1 -4.94
Cc1ccc(NC(=O)c2nc[nH]c2C(=O)N[C@@H](CCCCNC(=O)OC(C)(C)C)C(=O)OC(C)(C)C)cc1 -9.54
O=C(c1ccccc1)C(Cn1cncn1)C(Sc1ccccc1)c1ccccc1 (configuration not stated) -5.84
OCC1(Cc2ccccc2C(F)(F)F)CCN(Cc2cccc3cnccc23)CC1 -7.22
CCCCCCCCCCOC(=O)Cn1c(COc2ccc(C)cc2)[n+](C)c2ccccc21 -10.1
Oc1c(Cl)cc(Cl)c(Cl)c1Cc1c(O)c(Cl)cc(Cl)c1Cl -8.06
CCCn1c(O)c(CN2CCCC(C)C2)c(C)c(C#N)c1=O (configuration not stated) -5.29
O=C(COC(=O)c1ncc(Cl)c(Cl)c1Cl)NNC(=O)c1ccccc1 -4.63
CC(C)(C)n1c(=O)[nH]c2c(c1=O)CCC2 -7.85

outcome, inactive:
CC(C)c1ccc2c(c1)c(SC(C)(C)C)c(CC(C)(C)C(=O)O)n2Cc1ccc(Cl)cc1
